# This is a sample that favours compounds with a hit; in the whole collection about 2.6% have one here.
# EWS-Fli inh = EWS/Fli transcriptional activity inhibition. A673 NR0B1-luciferase reporter, viability-normalised. inhibition, % at 12.6 µM. 0.67% of 350,000 active;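 active = mean inhibition of at least 50% after viability correction, with every replicate also passing that limit; inconclusive = mean reaches 50% but only one of two replicates passes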;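 also: firefly luciferase signal divided by Alamar Blue viability fluorescence both relative to DMSO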
# TWEAK-Fn14 inh = TWEAK-Fn14 signaling inhibition; TWEAK-stimulated Fn14 reporter cells, luciferase luminescence, 8 h; 2% of 360,000 active; inhibition, % at 10 µM; in the data active = inhibition above about 50%
# LGR2 antag = blocks bursicon-induced cAMP signaling via Drosophila LGR2. HEK293 LGR2, CRE-luciferase, bursicon-stimulated, 4 h. inhibition, % at 9.99 µM. 0.35% of 380,000 active;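 active = drop in luminescence signal, shown as inhibition above about 50% in the replicate tests, limit read from the data, passing the limit was not always enough; inconclusive = probably only some replicates passing the limit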;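 also: agonist challenge used bursicon conditioned medium at about half maximal strength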
# CF NFkB inh = cystic fibrosis NF-kB activation inhibition; 0.86% of 360,000 active; AID 588850; KKLEB NF-kB-GFP reporter, PAF-induced, GFP fluorescence overnight; inhibition, % at 5 µM;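 active = at least 50% inhibition at 5 µM, scaled per plate between neutral and stimulator controls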;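 also: PAF is a Pseudomonas aeruginosa culture filtrate used as stimulus; plate controls were PAF-stimulated DMSO wells for no effect and unstimulated DMSO wells for full effect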
# KKLEB cytotox = CF airway cell cytotoxicity counter-screen | KKLEB CF airway cells viability, ATPlite luminescence, overnight; stronger effect = lower value; cells stimulated with P. aeruginosa culture filtrate | activity change (cytotoxicity), % at 5 µM | 0.36% of 360,000 active;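 active = corrected activity change at or below -50% at 5 µM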
# TROY signal inh = TROY signaling inhibition | 0.98% of 360,000 active | AID 1347056 | inhibition, % at 10 µM | Q293 LMP1-TROYcd NF-kB luciferase reporter, 4 h;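 active = compounds whose plate-normalised and pattern-corrected inhibition of the luciferase reporter signal at the single screening dose is 50% or more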
# An asterisk follows results filed as active; ? = inconclusive; . = no result shown.
SMILES,EWS-Fli inh,TWEAK-Fn14 inh,LGR2 antag,CF NFkB inh,KKLEB cytotox,TROY signal inh
C[C@H]1CN([C@@H](C)CO)C(=O)Cc2cc(NS(=O)(=O)c3ccc(F)cc3)ccc2O[C@H]1CN(C)Cc1ccc2c(c1)OCO2,-1,.,19,.,.,.
Cc1ccc(S(=O)(=O)N(C)C[C@H]2Oc3ccc(NC(=O)Nc4cccc5ccccc45)cc3C(=O)N([C@H](C)CO)C[C@H]2C)cc1,1,.,7,.,.,.
COc1cc(C(=O)CSc2nccn2C)cc(OC)c1OC,-29,20,2,-11,2,-9
C[C@H]1CCCCO[C@H](CN(C)C(=O)Nc2cccc3ccccc23)[C@@H](C)CN([C@@H](C)CO)C(=O)c2cc(NC(=O)Nc3ccc4c(c3)OCO4)ccc2O1,5,.,12,.,.,.
CCOC(=O)C1CCN(S(=O)(=O)c2c(Cl)ccc3nonc23)CC1,.,75*,4,90*,-44,68*
CCn1cnc2cc(NCc3nc4ccccc4n3C)ccc21,-33,86*,2,16,-3,69*
Cc1ccc(NC(=O)C2SC(=Nc3ccccc3)C(C(=O)Nc3ccc(Cl)cc3)=C2N)cc1 (stereo not given),.,-10,.,-3,5,-29
CC1CN(CCCCSc2ccc(Cl)cc2)CC(C)O1 (stereo not given),3,90*,-14,1,-6,-12
CCC1(OC(=O)CN(C)C)C(=O)OCc2c1cc1n(c2=O)Cc2cc3c(N)cccc3nc2-1 (stereo not given),.,-31,.,32,-56*,-9
CCOC(=O)COc1ccc(Br)cc1/C=C\c1[nH]c(=O)[nH]c(=O)c1[N+](=O)[O-],-10,74*,.,-8,17,3
O=C(Nc1ccc(-n2ccc(C(F)(F)F)n2)cc1)Nc1cccc(Cl)c1,-53,72*,-31,35,-18,34
N#Cc1ccsc1NC(=O)CSc1ncn[nH]1,.,8,-1,7,10,-9
COc1cc(/C=N/n2cnnc2)ccc1OC(=O)c1ccncc1,.,0,.,34,-10,63*
CCCCCCN(C(=O)CCl)c1ccccc1,42,32,-23,85*,-68*,-5
C[C@H](CO)N1C[C@H](C)[C@@H](CN(C)Cc2ccccc2)Oc2ccc(NC(=O)CCCCCC(=O)Nc3ccccc3N)cc2CC1=O,27,.,-9,.,.,.
CCN=C1S/C(=C\c2cn(C(C)=O)nc2-c2ccccc2)C(=O)N1CC,.,29,.,28,2,9
O=C(Nc1nc(-c2cccs2)cs1)c1ccc([N+](=O)[O-])o1,-4,35,-1,76*,-13,-19
CCN1CCN(CCNC(=O)c2ccc(/C=C3\Sc4ccccc4N(Cc4ccccc4F)C3=O)cc2)CC1,10,-66,49,-6,-30,65*
CS(=O)(=O)Nc1ccc2c(c1)[C@H]1C[C@@H](CC(=O)NCc3cccnc3)O[C@H](CO)[C@H]1O2,3,.,-8,.,.,.
O=C(NNc1nc2ccccc2s1)c1ccc(F)cc1,-9,19,-11,-2,-7,76*
N#C/C(=C/c1ccc(N2CCCCC2)o1)c1cccc(F)c1,0,-3,20,-12,11,22
CN(C)c1ccc(-c2noc(-c3ccccc3O)n2)cc1,.,76*,.,5,-10,27
Cc1nc(Nc2ccc(C(=O)O)cc2)nc(Nc2ccc(C(=O)O)cc2)c1[N+](=O)[O-],5,12,-1,7,2,-1
Cc1nc2ccccc2n1/N=C/c1ccc([N+](=O)[O-])s1,14,70*,24,21,-20,4
COc1ccc(S(=O)(=O)Nc2ccc3c(c2)C(=O)N([C@@H](C)CO)C[C@@H](C)[C@@H](CN(C)C(=O)Nc2ccc4c(c2)OCO4)O3)cc1,1,.,-4,.,.,.
SMILES,EWS-Fli inh,TWEAK-Fn14 inh,LGR2 antag,CF NFkB inh,KKLEB cytotox,TROY signal inh
C[C@H](CO)N1C[C@H](C)[C@@H](CN(C)CC2CCCCC2)OCCCC[C@H](C)Oc2ccc(NC(=O)Nc3ccc(C(F)(F)F)cc3)cc2C1=O,60*,.,-3,.,.,.
O=C(C[C@H]1CC[C@@H]2NC[C@@H](O)COC[C@H]2O1)Nc1ccccc1,-6,.,16,.,.,.
Cc1cc(N2CCC(C(=O)NCC3CC3)CC2)nc(-c2ccccc2)n1,.,78*,.,13,-11,6
COc1cc(/C=N/NC(=S)Nc2cccc(C(=O)O)c2)cc(OC)c1OC,11,-30,13,-9,15,-19
CCc1ccccc1OCCCN1CCCC1,8,59*,2,-26,5,-3
C/C=C/c1cnc2c(c1)C(=O)N([C@@H](C)CO)C[C@H](C)[C@H](CN(C)S(=O)(=O)c1cn(C)cn1)O2,5,.,19,.,.,.
CC(OC(=O)c1cc(Br)ccc1O)C(=O)Nc1ccc(S(=O)(=O)N2CCCC2)cc1 (stereo not given),1,60*,19,50,-24,60*
NC(=S)NN=C1CSSC1,.,-5,.,70*,3,-5
COc1ccc(-c2ccc(C3[C@H]4CNC[C@@H]3N4Cc3nccs3)cc2)cc1 (stereo not given in full),.,.,18,.,.,.
Cc1ccc(Cn2c(C(C)Nc3nc(-c4ccc(F)cc4)cs3)nc3cc(Cl)c(Cl)cc32)cc1 (stereo not given),1,52*,-27,20,-10,45
COc1ccc(N(CC(=O)Nc2ccc3c(c2)OCCO3)S(=O)(=O)c2cccnc2)cc1,.,57*,.,-34,22,17
NC(=O)CSc1nc2ccccc2c(=O)n1Cc1ccco1,.,3,.,-2,6,3
O=C(CC1CC1)N1CC2(C1)[C@H](c1ccccc1)[C@H](CO)N2C(=O)C1CCOCC1,1,.,-10,.,.,.
CCOC(=O)C1CCCN(C(=O)c2ccc(OC(C)=O)cc2)C1 (stereo not given),.,5,.,-2,6,12
COc1ccc(CCNc2nc(C)nc3c2oc2ccccc23)cc1OC,.,46,.,8,-8,53*
C[C@@H]1CCCCO[C@@H](CN(C)Cc2ccncc2)[C@H](C)CN([C@@H](C)CO)C(=O)c2cc(NS(C)(=O)=O)ccc2O1,0,.,6,.,.,.
O=C(OCC(=O)N1CCN(C(=O)c2ccco2)CC1)c1cc(-c2ccc(F)cc2)nc2ccccc12,.,52*,.,-17,2,2
Cc1nn(C(=O)CN2C(=O)c3ccccc3C2=O)c(C)c1Br,.,95*,.,5,0,.

# Screening data (PubChem BioAssay)
